This test has as its target T1, CRBN, Q96SW2.
T1 chain: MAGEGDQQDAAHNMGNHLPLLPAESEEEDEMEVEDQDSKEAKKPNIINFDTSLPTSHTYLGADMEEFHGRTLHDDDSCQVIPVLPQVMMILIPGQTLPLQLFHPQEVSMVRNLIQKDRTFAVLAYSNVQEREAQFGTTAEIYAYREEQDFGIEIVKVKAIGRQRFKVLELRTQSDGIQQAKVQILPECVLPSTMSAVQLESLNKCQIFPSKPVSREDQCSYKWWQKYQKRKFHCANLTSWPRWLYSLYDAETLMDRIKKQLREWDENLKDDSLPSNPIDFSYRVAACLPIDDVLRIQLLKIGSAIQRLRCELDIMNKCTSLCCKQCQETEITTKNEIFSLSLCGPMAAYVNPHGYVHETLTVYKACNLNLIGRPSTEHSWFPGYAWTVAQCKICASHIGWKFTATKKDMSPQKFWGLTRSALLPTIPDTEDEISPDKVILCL
The experiment in a line: log2 fold change of degron read counts, EGFP-low vs EGFP+ sorted cells (limma voom), compound-induced degradation; higher = more compound-induced degradation of the degron-EGFP fusion; degrons are variants of IKZF1/3 zinc finger 2; compound dose not given here. The conditions noted are these: Jurkat, 18 h.

Where [1] appears, read: compound: compound 19 (5-tert-butyl-thalidomide).
[2] abbreviates: compound: compound 22 (5-morpholino-thalidomide).
The mark [3] stands for this setting: compound: compound 33 (diphenyl IMiD analogue).

In all, about 8,300 sequences were measured (“log2 fold change of degron read counts, EGFP-low vs EGFP+ sorted cells (limma voom), compound-induced degradation”: median about -1.1, highest 2% from about 3.2 on). Only a selection was taken, and the highest values are over-represented in it overall.
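Further: pooled lentiviral library of zinc finger degron-EGFP fusions in mCherry-positive Jurkat cells, FACS-sorted after compound exposure, with degron abundance counted by next-generation sequencing.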

B1: 46F_47H_49N_50I_52G_53A_54H_55F_67L_, Q9UKT9 (peptide)
chain: FHCNICGAHFTQKGNLLRHIKL
B1: the “log2 fold change of degron read counts” value was 0.23 under setting [1], -0.286 under setting [2], -0.308 under setting [3] and -1.49 (compound: thalidomide).

B2: 46F_47G_49P_50I_52G_53H_54Q_55F_67L_, Q9UKT9 (peptide)
chain: FGCPICGHQFTQKGNLLRHIKL
For the sequence B2, the “log2 fold change of degron read counts” value by setting is: under setting [1], -1.23; under setting [2], -2.85; under setting [3], -2.17; (compound: thalidomide) -2.38.

B3: 46F_47V_49E_50V_52G_53A_54W_55F_67L_, Q9UKT9 (peptide)
chain: FVCEVCGAWFTQKGNLLRHIKL
For B3, the “log2 fold change of degron read counts” value reads like this: under setting [1], -1.7; under setting [2], -0.89; under setting [3], 0.622; (compound: thalidomide) 0.0931.

B4: 46F_47L_49D_50Q_52G_53A_54M_55F_67L_, Q9UKT9 (peptide)
chain: FLCDQCGAMFTQKGNLLRHIKL
In the case of B4, the “log2 fold change of degron read counts” value is -3.11 under setting [1], -2.68 under setting [2], -1.79 under setting [3] and -2.7 (compound: thalidomide).

B5: 46F_47I_49N_50Q_52G_53R_54A_55F_67L_, Q9UKT9 (peptide)
chain: FICNQCGRAFTQKGNLLRHIKL
Take B5: the “log2 fold change of degron read counts” value under setting [1] was -2.99, the “log2 fold change of degron read counts” value under setting [2] is -3.18, the “log2 fold change of degron read counts” value under setting [3] was -3.02 and the “log2 fold change of degron read counts” value (compound: thalidomide) was -2.57.

B6: 46F_47G_49N_50Q_52G_53A_54H_55F_67L_, Q9UKT9 (peptide)
chain: FGCNQCGAHFTQKGNLLRHIKL
As for B6, the “log2 fold change of degron read counts” value reads like this: under setting [1], -2.35; under setting [2], -2.82; under setting [3], -1.79; (compound: thalidomide) -2.17.

B7: 46F_47R_49E_50I_52G_53H_54Q_55F_67L_, Q9UKT9 (peptide)
chain: FRCEICGHQFTQKGNLLRHIKL
As to B7, the “log2 fold change of degron read counts” value reads like this: under setting [1], -3.28; under setting [2], -3.74; under setting [3], -2.48; (compound: thalidomide) -2.14.

B8: 46F_47Q_49D_50V_52G_53A_54C_55F_67L_, Q9UKT9 (peptide)
chain: FQCDVCGACFTQKGNLLRHIKL
Consider B8, for which the “log2 fold change of degron read counts” value was -1.14 under setting [1], 1.47 under setting [2], 0.493 under setting [3] and 3.01 (compound: thalidomide).

B9: 46F_47L_49S_50V_52G_53H_54L_55F_67L_, Q9UKT9 (peptide)
chain: FLCSVCGHLFTQKGNLLRHIKL
As for B9, the “log2 fold change of degron read counts” value under setting [1] was -2.16, the “log2 fold change of degron read counts” value under setting [2] is -2.42, the “log2 fold change of degron read counts” value under setting [3] is -2.1 and the “log2 fold change of degron read counts” value (compound: thalidomide) is -2.

B10: 46L_47C_49P_50I_52G_53F_54Q_55C_67L_, Q9UKT9 (peptide)
chain: LCCPICGFQCTQKGNLLRHIKL
With B10, the “log2 fold change of degron read counts” value by setting is: under setting [1], 2.04; under setting [2], 2.42; under setting [3], 2.76; (compound: thalidomide) 2.48.

B11: 46L_47R_49P_50I_52G_53F_54Q_55C_67L_, Q9UKT9 (peptide)
chain: LRCPICGFQCTQKGNLLRHIKL
On to B11, for which the “log2 fold change of degron read counts” value reads like this: under setting [1], 0.722; under setting [2], 0.186; under setting [3], 1.12; (compound: thalidomide) 1.62.

B12: 46L_47F_49P_50I_52G_53F_54Q_55C_67L_, Q9UKT9 (peptide)
chain: LFCPICGFQCTQKGNLLRHIKL
As for B12, the “log2 fold change of degron read counts” value reads like this: under setting [1], 3.36; under setting [2], 3.29; under setting [3], 2.33; (compound: thalidomide) 2.04.

B13: 46L_47Q_49P_50I_52G_53F_54Q_55C_67L_, Q9UKT9 (peptide)
chain: LQCPICGFQCTQKGNLLRHIKL
Consider B13, for which the “log2 fold change of degron read counts” value under setting [1] was 1.01, the “log2 fold change of degron read counts” value under setting [2] is 1.71, the “log2 fold change of degron read counts” value under setting [3] was 1.77 and the “log2 fold change of degron read counts” value (compound: thalidomide) is 3.45.

B14: 46L_47K_49P_50I_52G_53F_54Q_55C_67L_, Q9UKT9 (peptide)
chain: LKCPICGFQCTQKGNLLRHIKL
With B14, the “log2 fold change of degron read counts” value is, setting by setting: under setting [1], -0.0362; under setting [2], -1.47; under setting [3], -1.46; (compound: thalidomide) 0.648.

B15: 46L_47N_49P_50I_52G_53F_54Q_55C_67L_, Q9UKT9 (peptide)
chain: LNCPICGFQCTQKGNLLRHIKL
Consider B15, for which the “log2 fold change of degron read counts” value by setting is: under setting [1], 1.88; under setting [2], 1.12; under setting [3], 0.537; (compound: thalidomide) 1.19.

B16: 46L_47W_49P_50I_52G_53F_54Q_55C_67L_, Q9UKT9 (peptide)
chain: LWCPICGFQCTQKGNLLRHIKL
As to B16, the “log2 fold change of degron read counts” value reads like this: under setting [1], 3.21; under setting [2], 3.52; under setting [3], 2.81; (compound: thalidomide) 1.97.

B17: 46L_47T_49P_50I_52G_53F_54Q_55C_67L_, Q9UKT9 (peptide)
chain: LTCPICGFQCTQKGNLLRHIKL
B17: the “log2 fold change of degron read counts” value reads like this: under setting [1], 0.773; under setting [2], 2.5; under setting [3], 2.25; (compound: thalidomide) 2.88.

B18: 46L_47I_49P_50I_52G_53F_54Q_55C_67L_, Q9UKT9 (peptide)
chain: LICPICGFQCTQKGNLLRHIKL
Take B18: the “log2 fold change of degron read counts” value under setting [1] worked out at 0.317, the “log2 fold change of degron read counts” value under setting [2] came to 2.57, the “log2 fold change of degron read counts” value under setting [3] turned out to be 2.11 and the “log2 fold change of degron read counts” value (compound: thalidomide) was found to be 2.94.

B19: 46L_47D_49P_50I_52G_53F_54Q_55C_67L_, Q9UKT9 (peptide)
chain: LDCPICGFQCTQKGNLLRHIKL
Take B19: the “log2 fold change of degron read counts” value turned out to be 0.742 under setting [1], 0.239 under setting [2], 0.58 under setting [3] and 1.8 (compound: thalidomide).

B20: 46L_47M_49P_50I_52G_53F_54Q_55C_67L_, Q9UKT9 (peptide)
chain: LMCPICGFQCTQKGNLLRHIKL
On to B20, for which the “log2 fold change of degron read counts” value under setting [1] was 0.282, the “log2 fold change of degron read counts” value under setting [2] is 1.65, the “log2 fold change of degron read counts” value under setting [3] was 2.68 and the “log2 fold change of degron read counts” value (compound: thalidomide) was determined as 2.37.

B21: 46L_47Y_49P_50I_52G_53F_54Q_55C_67L_, Q9UKT9 (peptide)
chain: LYCPICGFQCTQKGNLLRHIKL
For the sequence B21, the “log2 fold change of degron read counts” value was 3.45 under setting [1], 3.56 under setting [2], 2.59 under setting [3] and 1.87 (compound: thalidomide).

B22: 46F_47M_49N_50V_52G_53A_54Q_55F_67L_, Q9UKT9 (peptide)
chain: FMCNVCGAQFTQKGNLLRHIKL
B22: the “log2 fold change of degron read counts” value under setting [1] was -1.96, the “log2 fold change of degron read counts” value under setting [2] is -1.18, the “log2 fold change of degron read counts” value under setting [3] came out at 1.65 and the “log2 fold change of degron read counts” value (compound: thalidomide) is -0.484.

B23: 46F_47Y_49N_50V_52G_53A_54E_55F_67L_, Q9UKT9 (peptide)
chain: FYCNVCGAEFTQKGNLLRHIKL
On to B23, for which the “log2 fold change of degron read counts” value under setting [1] is 0.141, the “log2 fold change of degron read counts” value under setting [2] is -0.307, the “log2 fold change of degron read counts” value under setting [3] is -0.204 and the “log2 fold change of degron read counts” value (compound: thalidomide) was -1.92.

B24: 46F_47D_49S_50V_52G_53H_54G_55F_67L_, Q9UKT9 (peptide)
chain: FDCSVCGHGFTQKGNLLRHIKL
For the sequence B24, the “log2 fold change of degron read counts” value is, setting by setting: under setting [1], -2.13; under setting [2], -2.49; under setting [3], -2.85; (compound: thalidomide) -2.61.

B25: 46F_47I_49E_50I_52G_53H_54P_55F_67L_, Q9UKT9 (peptide)
chain: FICEICGHPFTQKGNLLRHIKL
Turning to B25, the “log2 fold change of degron read counts” value runs as follows: under setting [1], -2.2; under setting [2], -1.74; under setting [3], -1.09; (compound: thalidomide) -0.749.

B26: 46F_47T_49N_50Q_52G_53A_54F_55F_67L_, Q9UKT9 (peptide)
chain: FTCNQCGAFFTQKGNLLRHIKL
As to B26, the “log2 fold change of degron read counts” value is, setting by setting: under setting [1], -2.21; under setting [2], -2.47; under setting [3], -2.04; (compound: thalidomide) -1.89.

B27: 46F_47M_49D_50Q_52G_53A_54M_55F_67L_, Q9UKT9 (peptide)
chain: FMCDQCGAMFTQKGNLLRHIKL
Regarding B27, the “log2 fold change of degron read counts” value is, setting by setting: under setting [1], -2.85; under setting [2], -3.27; under setting [3], -1.88; (compound: thalidomide) -2.89.

B28: 46F_47V_49E_50I_52G_53R_54Y_55F_67L_, Q9UKT9 (peptide)
chain: FVCEICGRYFTQKGNLLRHIKL
On to B28, for which the “log2 fold change of degron read counts” value runs as follows: under setting [1], -1.62; under setting [2], -1.93; under setting [3], -1.15; (compound: thalidomide) -0.136.
